Measurements reported in the supplement of paper PMC13380429.

Tested on: Vero E6 infected with SARS-CoV-2
Assay: inhibition of SARS-CoV-2 cytopathic effect; higher = more antiviral protection, active = above 15
Settings: 48 h

Measured: inhibition of SARS-CoV-2 cytopathic effect

OCc1ccccc1O [salicyl-alcohol]
inactive: 1 nM -0.86% | 8.33 nM -1.41% | 100 nM 0.06% | 833.33 nM 4.76% | 10000 nM 0.29%

Cc1ccc(O)c(N=Nc2ccccc2)n1
inactive: 1 nM -2.81% | 8.33 nM -4.41% | 100 nM -3.53% | 833.33 nM 0.01% | 10000 nM 3.77%

Cc1ccc2c(c1)[C@]13CCCC[C@@H]1[C@H](C2)N(C)CC3 [dimemorfan]
inactive: 1 nM 0% | 8.33 nM 0.39% | 100 nM 0.04% | 833.33 nM 1.02% | 10000 nM 0.98%

CC(=O)c1cc2c(o1)C(=O)c1ccccc1C2=O [napabucasin]
inactive: 1 nM 0.24% | 8.33 nM 1.91% | 100 nM 1.42% | 833.33 nM 7.16% | 10000 nM -36.6%

CC(C)c1cc(C(=O)N2Cc3ccc(CN4CCN(C)CC4)cc3C2)c(O)cc1O
inactive: 1 nM -1.87% | 8.33 nM -3.96% | 100 nM -5.27% | 833.33 nM -1.1% | 10000 nM 0.31%

CCCOC(=O)c1ccc(O)cc1 [propyl 4-hydroxybenzoate]
inactive: 1 nM -1.38% | 8.33 nM -0.18% | 100 nM -0.42% | 833.33 nM 2.26% | 10000 nM -3.05%

CN1CC[C@@H](NC(=O)Nc2ccc(C#N)cc2)C[C@@H]1c1nc2ccccc2[nH]1 [glasdegib]
inactive: 1 nM 2.8% | 8.33 nM 1.32% | 100 nM 1.05% | 833.33 nM -0.41% | 10000 nM 1.71%

CCN(CC)CCNC(=O)c1ccc(N)cc1 [procainamide]
inactive: 1 nM -2.56% | 8.33 nM 0.24% | 100 nM -0.04% | 833.33 nM -1.26% | 10000 nM 0.87%

Cc1ccc(Cl)c(OC[C@H](O)CNC(C)C)c1 [1-(2-chloro-5-methylphenoxy)-3-(isopropylamino)-2-propanol]
inactive: 1 nM 0.19% | 8.33 nM -0.3% | 100 nM -0.68% | 833.33 nM 0.3% | 10000 nM -2.47%

Cc1cc(Oc2ccc3nc(COc4ccc(CC5SC(=O)NC5=O)cc4)n(C)c3c2)cc(C)c1N (stereo not given) [efatutazone]
inactive: 1 nM -0.56% | 8.33 nM 2.28% | 100 nM 0.7% | 833.33 nM 0.08% | 10000 nM -0.83%

C[n+]1ccc(C(=O)NCc2ccccc2)cc1 [enisamium-iodide]
inactive: 1 nM -0.64% | 8.33 nM 7.37% | 100 nM -0.6% | 833.33 nM 4.79% | 10000 nM 0.11%

C=C[C@]1(C)C[C@@H](OC(=O)CSC(C)(C)CNC(=O)[C@H](N)C(C)C)[C@]2(C)[C@H](C)CC[C@]3(CCC(=O)[C@H]32)[C@@H](C)[C@@H]1O [valnemulin]
inactive: 1 nM -0.47% | 8.33 nM -0.46% | 100 nM -2.63% | 833.33 nM -4.5% | 10000 nM -4.72%

CC(C)(C)NCC(O)CSc1nc(-c2ccc(C(N)=O)s2)cs1 (stereo not given) [arotinolol]
inactive: 1 nM -12.3% | 8.33 nM -9.63% | 100 nM -11% | 833.33 nM -9.7% | 10000 nM -6.09%

CN(C)CCOc1ccc(-c2nc(-c3ccncc3)c(-c3ccc4c(c3)CC/C4=N\O)[nH]2)cc1
inactive: 1 nM -0.13% | 8.33 nM -0.36% | 100 nM 2.34% | 833.33 nM -0.51% | 10000 nM 6.82%

CN(CC[C@@H](Oc1ccc(-c2ccccc2)cc1)c1ccc(F)cc1)CC(=O)O
inactive: 1 nM 0.18% | 8.33 nM 1.55% | 100 nM 0.56% | 833.33 nM 0.79% | 10000 nM 0.89%

CN(CCOc1ccc(C[C@H](Nc2ccccc2C(=O)c2ccccc2)C(=O)O)cc1)c1ccccn1
inactive: 1 nM 2.1% | 8.33 nM 2.86% | 100 nM 0.52% | 833.33 nM 0.58% | 10000 nM -1.74%

O=C(O)c1ccccc1Nc1cccc(OCc2ccc3ccccc3n2)c1
inactive: 1 nM -0.27% | 8.33 nM 2.38% | 100 nM 0.56% | 833.33 nM 0.3% | 10000 nM -0.51%

CC(C)C[C@H](NC(=O)[C@@H](COC(C)(C)C)NC(=O)[C@H](Cc1ccc(O)cc1)NC(=O)[C@H](CO)NC(=O)[C@H](Cc1c[nH]c2ccccc12)NC(=O)[C@H](Cc1cnc[nH]1)NC(=O)[C@@H]1CCC(=O)N1)C(=O)N[C@@H](CCCNC(=N)N)C(=O)N1CCC[C@H]1C(=O)NNC(N)=O [goserelin-acetate]
inactive: 1 nM 1.97% | 8.33 nM 1.03% | 100 nM 2.63% | 833.33 nM -0.57% | 10000 nM 5.2%

Cc1cc(C(=O)Nc2nc3cccc(Cl)c3n2[C@@H]2CCCCN(C(=O)/C=C/CN(C)C)C2)ccn1
inactive: 1 nM 2.52% | 8.33 nM -0.94% | 100 nM 0.57% | 833.33 nM -8.44% | 10000 nM 10.4%
